Experimental findings from the supplement of paper PMC9446081 are described below.

± gives the standard deviation of the averaged measurements.

Chain of MurC (C4ZRI6 whole entry, looked up): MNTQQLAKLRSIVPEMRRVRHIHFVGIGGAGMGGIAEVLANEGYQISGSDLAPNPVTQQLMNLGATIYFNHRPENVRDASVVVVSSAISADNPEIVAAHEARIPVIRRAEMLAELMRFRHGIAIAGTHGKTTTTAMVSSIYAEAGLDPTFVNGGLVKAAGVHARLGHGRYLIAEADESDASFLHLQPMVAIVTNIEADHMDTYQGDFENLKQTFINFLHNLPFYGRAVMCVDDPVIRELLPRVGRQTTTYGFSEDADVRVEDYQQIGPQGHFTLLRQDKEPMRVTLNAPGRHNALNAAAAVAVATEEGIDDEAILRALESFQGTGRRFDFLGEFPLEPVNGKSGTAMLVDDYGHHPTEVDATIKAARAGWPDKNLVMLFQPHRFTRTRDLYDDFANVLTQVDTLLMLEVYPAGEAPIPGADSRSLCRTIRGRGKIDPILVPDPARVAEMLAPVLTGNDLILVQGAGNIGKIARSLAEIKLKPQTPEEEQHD

This assay deals with MurC (UniProt C4ZRI6). Put plainly: relative enzymatic activity vs untreated control (fraction); higher = less inhibition. Particulars: 100 µM; incubation time: 2 h at 37 C. The protocol:
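In vitro enzymatic inhibition assays (ProFoldin kits) for 12 purified essential E. coli enzymes or complexes, each treated with 218 active antibacterial compounds at 100 µM for 2 h at 37°C. Read-outs were fluorescence or absorbance (phosphate detection, dye binding), converted to activity via standard curves and expressed relative to untreated DMSO controls.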
In turn, `CC(NCCCc1cccc(C(F)(F)F)c1)c1cccc2ccccc12.Cl` (stereo not given) registered a relative enzymatic activity of 0.985 ± 0.092. For `CC1COc2c(C3(N)CC3)c(F)cc3c(=O)c(C(=O)O)cn1c23.CS(=O)(=O)O` (stereo not given) the value was 0.958 ± 0.027; for `COc1ccc(Cc2cnc(N)nc2N)cc1OC`, 1.1 ± 0.079; for `CCC1OC(=O)C(C)C(OC2CC(C)(OC)C(O)C(C)O2)C(C)C(OC2OC(C)CC(N(C)C)C2O)C(C)(O)CC(C)CN(C)C(C)C(O)C1(C)O` (stereo not given), 0.998 ± 0.082. For `O=C1NCCN1c1ncc([N+](=O)[O-])s1` the value was 1.008 ± 0.01; for `CO/N=C(\C(=O)N[C@@H]1C(=O)N2C(C(=O)O)=C(C[n+]3ccn4ncccc43)CS[C@H]12)c1nsc(N)n1`, 0.964 ± 0.082; for `COc1c(N2CCNC(C)C2)c(F)cc2c(=O)c(C(=O)O)cn(C3CC3)c12` (stereo not given), 1 ± 0.027.

For the compound `CO/N=C(\C(=O)N[C@@H]1C(=O)N2C(C(=O)O)=C(CSc3nnnn3C)CS[C@H]12)c1csc(N)n1`, the relative enzymatic activity was 1.05 ± 0.082. The value for `NC[C@H]1O[C@H](O[C@H]2[C@H](O)[C@@H](O[C@H]3O[C@H](CO)[C@@H](O)[C@H](N)[C@H]3O)[C@H](N)C[C@@H]2N)[C@H](N)[C@@H](O)[C@@H]1O` was 0.9682 ± 0.0015. For `C=CC1=C(C(=O)O)N2C(=O)[C@@H](NC(=O)/C(=N/O)c3csc(N)n3)[C@H]2SC1` the value was 0.917 ± 0.017. For `CCCCCCCCCCCCC[N+](C)(C)Cc1ccccc1.O.[Cl-]` the value was 0.556 ± 0.086; for `COC1(NC(=O)C(C(=O)[O-])c2ccc(O)cc2)C(=O)N2C(C(=O)[O-])=C(CSc3nnnn3C)COC21.[Na+].[Na+]` (stereo not given), 1.03 ± 0.046.

Compound `CC(C)(O/N=C(\C(=O)N[C@@H]1C(=O)N2C(C(=O)O)=C(C[N+]3(CCNC(=O)c4ccc(O)c(O)c4Cl)CCCC3)CS[C@H]12)c1csc(N)n1)C(=O)O` had a relative enzymatic activity of 0.83 ± 0.29. For `CN(C)CCOC(c1ccccc1)c1ccccc1.Cn1c(=O)c2[nH]c(Cl)nc2n(C)c1=O` the value was 1.02 ± 0.026; for `O=c1[nH]cc(F)c(=O)[nH]1`, 0.97 ± 0.074. The compound `CC1CCc2cc(F)cc3c(=O)c(C(=O)O)cn1c23` (stereo not given) came in with a relative enzymatic activity of 1.01 ± 0.053. For `Cl.Cl.N=C(NCCCCCCNC(=N)NC(=N)Nc1ccc(Cl)cc1)NC(=N)Nc1ccc(Cl)cc1` the value was 0.901 ± 0.04; for `CN(C)c1ccc(O)c2c1C[C@H]1C[C@H]3[C@H](N(C)C)C(=O)C(C(N)=O)=C(O)[C@@]3(O)C(=O)[C@H]1C2=O`, 0.99 ± 0.069. `CCN1CCN(C(=O)NC(C(=O)NC2C(=O)N3C(C(=O)O)=C(CSc4nnnn4C)CSC23)c2ccc(O)cc2)C(=O)C1=O` (stereo not given): the relative enzymatic activity was 0.942 ± 0.1.

`CON=C(C(=O)N[C@@H]1C(=O)N2C(C(=O)O)=C(CSc3nc(=O)c(O)nn3C)CS[C@H]12)c1csc(N)n1` had a relative enzymatic activity of 0.751 ± 0.23.

In turn, `CN(C)[C@@H]1C(=O)[C@@H](C(N)=O)C(=O)[C@@]2(O)C(=O)[C@H]3C(=O)c4c(O)ccc(Cl)c4[C@@H](O)[C@H]3C[C@@H]12` displayed a relative enzymatic activity of 1.009 ± 0.01. The value for `CC1c2cccc(O)c2C(=O)C2=C(O)C3(O)C(=O)C(C(N)=O)=C(O)C(N(C)C)C3C(O)C21.Cl` (stereo not given) was 1.02 ± 0.027; that for `COc1ccc2c(c1OC)C(=O)OC2C1c2c(cc3c(c2OC)OCO3)CCN1C.Cl` (stereo not given) was 1.45 ± 0.16; that for `CCN1CCN(c2cc3c(cc2F)c(=O)c(C(=O)O)cn3C2CC2)CC1` was 0.8357 ± 0.0041. Turning to `CCn1cc(C(=O)O)c(=O)c2cc(F)c(N3CCNCC3)nc21`, the relative enzymatic activity was determined as 0.948 ± 0.15. The value for `CON=C(C(=O)NC1C(=O)N2C(C(=O)O)=C(C[N+]3(C)CCCC3)CSC12)c1csc(N)n1.[Cl-]` (stereo not given) was 0.984 ± 0.032; that for `CCCC[P+](CCCC)(CCCC)Cc1ccc(NC(=O)[C@@H](Cc2ccc3ccccc3c2)N=C(NC2CCCCC2)NC2CCCCC2)cc1` was 0.817 ± 0.36; that for `Cc1cn(C2CC(N=[N+]=[N-])C(CO)O2)c(=O)[nH]c1=O` (stereo not given) was 1.01 ± 0.068.

`CCC1OC(=O)C(C)C(=O)C(C)C(OC2OC(C)CC(N(C)C)C2O)C(C)(OC)CC(C)C(=O)C(C)C2N(CCCCn3cnc(-c4cccnc4)c3)C(=O)OC12C` (stereo not given) displayed a relative enzymatic activity of 0.741 ± 0.33. For `CCCCCCCCCCCCCCCC[N+](C)(C)C` the value was 0.568 ± 0.56; for `NCc1ccccc1CC(=O)NC1C(=O)N2C(C(=O)O)=C(CSc3nnnn3CC(=O)O)CSC12` (stereo not given), 1.05 ± 0.17.

Consider `O=[N+]([O-])c1ccc(O)c2ncccc12`, for which the relative enzymatic activity came out at 1.046 ± 0.004. The value for `CO/N=C(\C(=O)N[C@@H]1C(=O)N2C(C(=O)O)=C(CSC(=O)c3ccco3)CS[C@H]12)c1csc(N)n1` was 0.977 ± 0.095.

Take `CON=C(C(=O)NC1C(=O)N2C(C(=O)[O-])=C(CSc3nc(=O)c([O-])nn3C)CSC12)c1csc(N)n1.O.O.O.[Na+].[Na+]` (stereo not given): the relative enzymatic activity was determined as 1.041 ± 0.0071. The value for `Cc1cc(C2CCCCC2)n(O)c(=O)c1.NCCO` was 1.18 ± 0.057. For `COC1=C(OC)C(=O)C(CCCCCCCCCC[P+](c2ccccc2)(c2ccccc2)c2ccccc2)=C(C)C1=O` the value was 0.344 ± 0.24. For `CNC1C(OC2C(OC3C(O)C(O)C(NC(=N)N)C(O)C3NC(=N)N)OC(C)C2(O)CO)OC(CO)C(O)C1O.O=S(=O)(O)O` (stereo not given) the value was 1.1 ± 0.059; for `CN(C)C1C(O)=C(C(N)=O)C(=O)C2(O)C(O)=C3C(=O)c4c(O)ccc(Cl)c4C(C)(O)C3CC12.Cl` (stereo not given), 1.05 ± 0.02. As for `COc1c(N2CC3CCCNC3C2)c(F)cc2c(=O)c(C(=O)O)cn(C3CC3)c12.Cl` (stereo not given), the relative enzymatic activity turned out to be 1.01 ± 0.025. For `COC1C=COC2(C)Oc3c(C)c(O)c4c(O)c(c(C=NN5CCN(C)CC5)c(O)c4c3C2=O)NC(=O)C(C)=CC=CC(C)C(O)C(C)C(O)C(C)C(OC(C)=O)C1C` (stereo not given) the value was 0.282 ± 0.059.
